Twelve compounds from PubChem BioAssay (NCATS) can be followed below.

Molecules are shown by their SMILES. Records with an inconclusive call do not appear. Values without a mark were called inactive. Active and inactive are the calls of the source. The call rests on the fitted dose curve; in most records, active means well fitted activation curve with a large enough effect; inconclusive means small, poorly fitted or top-dose-only effect; inactive means flat fitted curve, though single readings scatter.
Potency means the concentration at half of the fitted maximal effect.

Sequence of Nuclear receptor subfamily 1 group I member 3 (Homo sapiens) (Q14994 whole entry, looked up): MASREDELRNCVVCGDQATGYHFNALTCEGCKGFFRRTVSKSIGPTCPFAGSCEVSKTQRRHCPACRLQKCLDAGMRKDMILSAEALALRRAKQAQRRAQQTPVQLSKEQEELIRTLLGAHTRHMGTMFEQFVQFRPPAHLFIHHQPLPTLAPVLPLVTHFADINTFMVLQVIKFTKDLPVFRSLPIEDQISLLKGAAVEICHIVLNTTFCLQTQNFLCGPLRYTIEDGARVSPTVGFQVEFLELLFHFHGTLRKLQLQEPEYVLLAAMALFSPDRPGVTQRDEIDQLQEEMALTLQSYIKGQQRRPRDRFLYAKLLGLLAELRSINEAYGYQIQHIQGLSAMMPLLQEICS

The test has as its target Nuclear receptor subfamily 1 group I member 3 (Homo sapiens) (UniProt Q14994). As to the kind of experiment: Primary qHTS for agonist of constitutive androstane receptor (CAR) against the NCATS DSHEA and TCM libraries (AID 1794839).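 On activation: HepG2 cells expressing human CAR with a CYP2B6 reporter plus PK11195 antagonist; 0% is about no effect.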 The settings on record: CAR agonist reporter cells, qHTS luminescence; Potency: CAR antagonist co-added at 0.75 µM unless noted; series mostly up to 40 µM; activation: at the top concentration. The source says:
National Center for Advancing Translational Sciences (NCATS), Rockville, MD
National Institute of Health (NIH), Bethesda, Maryland
Dietary Supplements and Natural Products have minor oversight of their safety and efficacy. We assembled a collection of Dietary Supplements and Natural Products (DSNP) as well as Traditional Chinese Medicinal (TCM) Plant extracts, which were screened against an in vitro panel of assays, including a liver cytochrome p450 enzyme panel, CAR/PXR signaling pathways, and P-gp transporter assays, to assess their activity. This pipeline facilitated the interrogation of Natural Product-Drug Interaction (NaPDI) through prominent metabolizing pathways. In addition, we compared the activity profiles of the DSNP/TCM substances with those of an approved drug collection. Many of the approved drugs have well-annotated mechanisms of action (MOA) while the MOAs for most of the DSNP and TCM samples remain unknown. Based on the premise that compounds with similar activity profiles tend to share similar targets or MOA, we clustered the library activity profiles to identify overlap with the NCATS Pharmaceutical Collection to predict the MOAs of the DSNP/TCM substances. Overall, we highlight four significant bioactivity profiles (measured by p-values) as examples of this prediction.
To this end, we profiled both collections for potential CAR and/or PXR activity, employing a previously published 1536-well qHTS assay.
PROTOCOL TABLE (as described by Inglese J, Shamu CE and Guy RK. 2007)
SEQUENCE No. (e.g., 1, 2, 3, etc.); […] (e.g., Cells, Incubation, Reagent, etc.); VALUE; DESCRIPTION.
1; Cells; 4 uL; 1536-well white Greiner assay plate.
2; Incubation; 5 hours; 37C, 95% humidity, 5% CO2.
3; Compounds; 23 nL; Kalypsis pin tool (Wako USA) equipped with 1536-well pin head to transfer to the assay plates.
4; Reagent; 1 uL; 0.75 uM PK11195 (final concentration).
5; Incubation; 24 hours; 37C, 5% CO2.
6; Detection Reagent 1; 1 uL; CellTiter-Fluor (Promega).
7; Incubation; 1 hour; 37C, 5% CO2.
8; Detector 1; Fluorescence intensity; ViewLux plate reader (excitation 405 nm, emission 540 nm).
9; Detection Reagent 2; 4 uL; ONE-Glo Luciferase reagent (Promega).
10; Incubation; 30 min; room temperature.
11; Detector 2; Luminescence intensity; ViewLux.
NOTES (numbers refer to Sequence numbers above)
1. 4 µL of HepG2-CYP2B6-hCAR cells at 6.25 x 10^5 cells/mL (2,500 cells/well) were dispensed using a Multidrop Combi dispenser in tissue culture-treated 1536-well white assay plates (Greiner Bio-One) in the same culture media, without geneticin and blasticidin included.
2. Plates were incubated for 5 hours at 37 degrees C, 95% humidity, and 5% CO2 to allow for cell attachment.
3. Compounds (final concentrations of most substances ranged from 15.6 nM to 31.9 µM), positive control (for agonist mode: 6-(4-Chlorophenyl)imidazo[2,1-b][1,3]thiazole-5-carbaldehyde O-(3,4-dichlorobenzyl)oxime (CITCO) with a final concentration range 2.8 nM to 92 µM were transferred (23 nL) via pintool (Wako Automation).
4. After compound transfer, plates were dispensed with 1 µL of the known hCAR antagonist PK11195 (final concentration of 0.75 µM) in the agonist mode using a BioRAPTR FRDTM.
6. 1 µL of CellTiter-Fluortrade mark (Promega, Madison, Wisconsin) was added using a BioRAPTR FRDTM.
8. Fluorescence intensity (Ex/Em = 405 nm/540 nm) is obtained using the ViewLux plate reader to determine cell viability.
9. 4 µL of ONE-Glotrade mark Luciferase reagent (Promega) was added to each well using the BioRAPTR FRDTM,
10. Luminescence intensity is read using the ViewLux detector.
Inglese J, Shamu CE and Guy RK, Reporting data from high throughput screening of small molecule libraries, Nature Chemical Biology, 2007, 3(8): 438-441. doi.org/10.1038/nchembio0807-438.
For `COc1cc2c(cc1O)C[C@H]1c3c(cc(OC)c(O)c3-2)CCN1C`, the Potency was 12.6 µM (active). On to `C=C[C@H]1CN2CC[C@@]3(C(=O)Nc4ccccc43)[C@@H]2C[C@@H]1/C(=C\OC)C(=O)OC`, for which the “activation” value was -29.2%. On the same count and under the same terms, the value for `N#CC(O[C@@H]1O[C@H](CO[C@@H]2O[C@H](CO)[C@@H](O)[C@H](O)[C@H]2O)[C@@H](O)[C@H](O)[C@H]1O)c1ccccc1` (some centres not stated) was 9.05% [at 40 µM]. `C=C(C)[C@@H]1CCC(C)=C[C@H]1c1c(O)cc(CCCCC)cc1O`: the Potency is 31.6 µM [setting not given] (active). As for `COc1ccc2c(c1O)-c1c(OC)c(OC)cc3c1[C@H](C2)N(C)CC3`, the “activation” value was 0.275% [at 40 µM].

With `COC(=O)C1=CO[C@@H](C)[C@@H]2CN3CC[C@@]4(C(=O)Nc5ccccc54)[C@@H]3CC12` (some centres not stated), the “activation” value is 4.13%.

`C=C[C@H]1CN2CCc3c([nH]c4ccccc34)[C@H]2C[C@@H]1/C(=C\OC)C(=O)OC`: the “activation” value was 4.67%. The same measure, in the same setting: with `C=CCc1ccc2c(c1)OCO2` the figure was -18.5% [at 40 µM]; with `CCCCCCCCCCCCCCCCCCCC(=O)O`, 3.15% [at 40 µM]; with `COC1=C[C@@]23CCN(C)[C@H](Cc4ccc(OC)c(O)c42)C3=CC1=O`, 0.638% [at 40 µM]. The same measure, in the same setting: with `CC[C@@H]1CN2CC[C@]3(C(=O)Nc4ccccc43)[C@@H]2C[C@@H]1/C(=C\OC)C(=O)OC` the figure was 7.72%; with `COc1cc2c(cc1O)CC1NCCc3cc(OC)c(OC)c-2c31` (configuration not stated), -11.8%.
